Active and inactive are the calls of the source.
Key:
[1] = tested on: Wnt5a (protein binding on small-molecule microarray); experiment: Wnt5a binders on small-molecule microarray, primary screen, biophysical, 635/667 nm fluorescence (AID 1142); conditions: 635 nm fluorescence, higher = more signal;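 note: fluorescence read at 667 nm with signal to noise per printed feature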
[2] = cell viability in Huh7 cells, primary screen, cytotoxicity control for HCV replication inhibitor project, CellTiter-Glo luminescence, basal, 48 h (AID 1143); conditions: Huh7 HCV replicon, higher = more signal, called active from +8 up or from −8 down;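 note: Huh7 hepatoma cells carrying a hepatitis C replication reporter with no stimulus; test concentration not given here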
[3] = CREB reporter modulators without forskolin, primary screen, cell-based, PC12, CRE-LacZ reporter, unstimulated (AID 1145); conditions: no forskolin, luminescence, 4.5 h, higher = more signal, called active from +8 up or from −8 down
[4] = CREB reporter modulators under forskolin, primary screen, cell-based, PC12, CRE-LacZ reporter, forskolin-stimulated (AID 1146); conditions: luminescence, 4.5 h, higher = more signal, called active from +8 up or from −8 down;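 note: PC12 cells with 6xCRE LacZ reporter stimulated by forskolin 10 µM; beta-galactosidase reporter signal reflecting CREB driven transcription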
[5] = target: Streptavidin (Streptomyces avidinii) (UniProt P22629); experiment: streptavidin binders on small-molecule microarray, primary screen, artefact control for SMM compound annotation, biophysical, 635/667 nm fluorescence (AID 1147); conditions: streptavidin binding, higher = more signal;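 note: signal reflects streptavidin binding to arrayed compounds as a control protein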
Sequence of Streptavidin (Streptomyces avidinii) (P22629 whole entry, looked up): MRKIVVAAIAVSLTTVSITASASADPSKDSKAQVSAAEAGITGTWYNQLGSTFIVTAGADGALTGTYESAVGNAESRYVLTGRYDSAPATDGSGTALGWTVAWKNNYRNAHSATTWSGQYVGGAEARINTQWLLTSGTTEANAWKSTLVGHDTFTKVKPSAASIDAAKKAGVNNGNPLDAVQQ

[6] = small-molecule binders of probe aInhba, primary screen, biochemical, small-molecule microarray, 635/667 nm fluorescence (AID 1148); conditions: higher = more signal;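 note: score merges 667nm spot fluorescence with signal-to-noise for antibody binding to printed compounds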
Torsin-1A (Homo sapiens) [7] = target: Torsin-1A (Homo sapiens) (UniProt O14656); experiment: torsin A binders from cell lysate, primary screen, small-molecule microarray, wild-type, 635/667 nm (AID 1149); conditions: COS7 hTOR1A-WT lysate, 635 nm fluorescence, higher = more signal
Sequence of Torsin-1A (Homo sapiens) (O14656 whole entry, looked up): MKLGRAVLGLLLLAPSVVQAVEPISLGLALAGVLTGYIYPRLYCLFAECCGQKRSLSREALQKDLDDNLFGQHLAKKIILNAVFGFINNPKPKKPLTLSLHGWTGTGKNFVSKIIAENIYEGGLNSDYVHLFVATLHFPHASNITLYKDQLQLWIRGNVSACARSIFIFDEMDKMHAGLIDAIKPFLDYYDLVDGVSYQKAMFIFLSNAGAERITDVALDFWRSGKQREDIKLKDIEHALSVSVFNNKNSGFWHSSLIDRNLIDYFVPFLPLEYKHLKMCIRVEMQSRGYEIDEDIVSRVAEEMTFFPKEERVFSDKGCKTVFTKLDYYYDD

Torsin-1A (Homo sapiens) [8] = target: Torsin-1A (Homo sapiens) (UniProt O14656); experiment: small-molecule binders of mutant TOR1A in lysate, primary screen, cell lysate, small-molecule microarray, COS7 lysate, 635/667 nm fluorescence (AID 1150); conditions: COS7 hTOR1A mutant lysate, 635 nm fluorescence, higher = more signal;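 note: score pools 667 nm emission and signal to noise measuring lysate protein binding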
[9] = tested on: Sonic hedgehog protein (Shh); experiment: small-molecule binders of Shh protein, primary screen, biochemical, small-molecule microarray, 635/667 nm fluorescence (AID 1151); conditions: small-molecule microarray binding, 635 nm fluorescence; higher = more signal;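 note: Shh protein binding to compounds spotted on small-molecule microarray slides; score combines spot fluorescence intensity with signal-to-noise across triplicate slides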
[10] = E. coli DRC41 culture turbidity changes, primary screen, E. coli filamentation inducer project, strain DRC41, OD650, 48 h (AID 1152);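 note: E. coli MC1000 strain DRC41 lacking acrAB efflux pump and sulA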; conditions: E. coli DRC41 (acrAB sulA), higher = more signal, called active from +8 up or from −8 down
[11] = small-molecule binders of probe aLefty1, primary screen, biochemical, small-molecule microarray, 635/667 nm fluorescence (AID 1153); conditions: higher = more signal;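 note: score merges spot fluorescence with signal-to-noise ratio from the scanned slide images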
[12] = PSAC antagonists in infected red cells, primary screen, cell-based, P. falciparum Indochina, OD700, 1 h (AID 1154); conditions: P. falciparum Indochina infected RBC osmotic lysis, higher = more signal, called active from +8 up or from −8 down
[13] = PSAC antagonists in infected red cells, primary screen, cell-based, P. falciparum Indochina, OD700, 2 h (AID 1155);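 note: lysis reports solute entry through the parasite surface anion channel PSAC; channel blockers reduce lysis of infected cells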; conditions: P. falciparum Indochina infected erythrocytes, osmotic lysis OD700; higher = more signal, called active from +8 up or from −8 down
[14] = osmotic lysis modulators in infected erythrocytes, primary screen, PSAC antagonist project, cell-based, P. falciparum Indochina, OD700, 3 h (AID 1156); conditions: higher = more signal, called active from +8 up or from −8 down
[15] = PSAC antagonists in infected red cells, primary screen, cell-based, P. falciparum Indochina, OD700, 18 h (AID 1157); conditions: P. falciparum Indochina infected erythrocytes, osmotic lysis OD700, 18 h; higher = more signal, called active from +8 up or from −8 down
[16] = modulators of S6 phosphorylation in cells, primary screen, cell-based, A549, cytoblot, luminescence, serum-stimulated (AID 1158); conditions: A549 phospho-S6 cytoblot, 5 h, higher = more signal;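 note: serum-stimulated A549 lung adenocarcinoma cells; signal is phosphorylated S6 detected by cytoblot immunostaining with HRP secondary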
[17] = target: NADPH oxidase 2 (Homo sapiens) (UniProt P04839); experiment: NOX2-dependent H2O2 signal modulators, primary screen, NOX inhibitor project, cell-based, HEK293-NOX2, PMA-stimulated, Amplex Red fluorescence (AID 1159); conditions: 45 min, higher = more signal, called active from +8 up or from −8 down; note: test concentration not given here
Sequence of NADPH oxidase 2 (Homo sapiens) (P04839 whole entry, looked up): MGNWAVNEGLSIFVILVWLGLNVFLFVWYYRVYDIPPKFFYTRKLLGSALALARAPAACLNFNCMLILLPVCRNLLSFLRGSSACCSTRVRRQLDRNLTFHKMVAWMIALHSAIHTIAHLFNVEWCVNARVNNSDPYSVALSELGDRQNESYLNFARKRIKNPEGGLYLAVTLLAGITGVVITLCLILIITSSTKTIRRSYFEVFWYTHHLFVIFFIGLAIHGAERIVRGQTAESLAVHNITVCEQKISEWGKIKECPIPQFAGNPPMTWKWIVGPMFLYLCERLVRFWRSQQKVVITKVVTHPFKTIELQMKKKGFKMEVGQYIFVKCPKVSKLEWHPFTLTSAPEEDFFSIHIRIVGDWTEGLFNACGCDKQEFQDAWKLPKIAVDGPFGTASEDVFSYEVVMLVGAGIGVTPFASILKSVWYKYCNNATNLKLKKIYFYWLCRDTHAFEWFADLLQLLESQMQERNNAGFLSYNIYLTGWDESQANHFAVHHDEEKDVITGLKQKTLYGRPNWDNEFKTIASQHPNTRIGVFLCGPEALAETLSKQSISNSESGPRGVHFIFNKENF

[18] = target: NADPH oxidase 4 (Homo sapiens) (UniProt Q9NPH5); experiment: NOX4-dependent H2O2 signal modulators, primary screen, NOX inhibitor project, cell-based, HEK293-NOX4, tetracycline-induced, Amplex Red fluorescence (AID 1160); conditions: 45 min, higher = more signal, called active from +8 up or from −8 down
Sequence of NADPH oxidase 4 (Homo sapiens) (Q9NPH5 whole entry, looked up): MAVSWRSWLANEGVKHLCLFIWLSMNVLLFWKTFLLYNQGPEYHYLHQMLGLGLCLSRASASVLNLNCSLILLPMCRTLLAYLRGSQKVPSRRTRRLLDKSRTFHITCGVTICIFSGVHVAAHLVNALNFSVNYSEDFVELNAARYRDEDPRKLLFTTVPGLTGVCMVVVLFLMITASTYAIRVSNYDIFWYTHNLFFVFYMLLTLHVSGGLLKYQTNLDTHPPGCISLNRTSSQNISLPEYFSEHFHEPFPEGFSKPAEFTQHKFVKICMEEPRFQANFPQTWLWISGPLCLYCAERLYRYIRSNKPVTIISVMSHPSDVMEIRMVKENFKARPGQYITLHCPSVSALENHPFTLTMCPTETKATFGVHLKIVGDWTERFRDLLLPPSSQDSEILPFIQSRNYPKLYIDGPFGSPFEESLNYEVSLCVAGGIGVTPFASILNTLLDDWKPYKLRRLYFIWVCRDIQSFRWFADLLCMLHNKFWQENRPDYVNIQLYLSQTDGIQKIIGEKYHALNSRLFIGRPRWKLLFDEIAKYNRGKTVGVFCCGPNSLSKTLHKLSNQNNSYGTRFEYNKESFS

[19] = target: NADPH oxidase 5 (Homo sapiens) (UniProt Q96PH1); experiment: NOX5-dependent H2O2 signal modulators, primary screen, NOX inhibitor project, cell-based, HEK293-NOX5, Amplex Red fluorescence (AID 1161); conditions: HEK293-NOX5, ionomycin, 45 min, higher = more signal
Sequence of NADPH oxidase 5 (Homo sapiens) (Q96PH1 whole entry, looked up): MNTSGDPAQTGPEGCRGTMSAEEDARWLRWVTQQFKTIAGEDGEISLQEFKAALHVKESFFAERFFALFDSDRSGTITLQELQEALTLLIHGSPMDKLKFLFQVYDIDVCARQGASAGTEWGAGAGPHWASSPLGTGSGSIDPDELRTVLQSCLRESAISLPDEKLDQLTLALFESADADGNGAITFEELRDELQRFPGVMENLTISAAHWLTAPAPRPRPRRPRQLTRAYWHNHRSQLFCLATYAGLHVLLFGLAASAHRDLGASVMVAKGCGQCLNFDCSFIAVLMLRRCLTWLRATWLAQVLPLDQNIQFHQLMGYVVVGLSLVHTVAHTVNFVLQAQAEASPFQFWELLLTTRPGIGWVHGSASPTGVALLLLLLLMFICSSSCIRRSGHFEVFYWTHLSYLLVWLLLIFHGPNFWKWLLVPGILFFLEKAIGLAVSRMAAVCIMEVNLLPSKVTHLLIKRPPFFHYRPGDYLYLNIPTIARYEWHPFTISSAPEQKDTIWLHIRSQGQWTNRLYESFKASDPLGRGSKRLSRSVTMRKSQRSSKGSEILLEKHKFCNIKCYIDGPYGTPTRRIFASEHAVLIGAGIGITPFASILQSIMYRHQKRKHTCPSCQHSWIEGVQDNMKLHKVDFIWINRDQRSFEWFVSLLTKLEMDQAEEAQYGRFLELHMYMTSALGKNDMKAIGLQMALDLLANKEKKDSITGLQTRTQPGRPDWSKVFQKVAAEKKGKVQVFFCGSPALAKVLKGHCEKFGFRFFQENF

[20] = A549 cell viability effects, profiling panel, calcein-AM fluorescence, 48 h, basal (AID 1162); conditions: higher = more signal; note: test concentration not given here

| SMILES | composite z-score [1] | z-score [2] | z-score [3] | z-score [4] | composite z-score [5] | composite z-score [6] | composite z-score (Torsin-1A (Homo sapiens) [7]) | composite z-score (Torsin-1A (Homo sapiens) [8]) | composite z-score [9] | z-score [10] | composite z-score [11] | z-score [12] | z-score [13] | z-score [14] | z-score [15] | z-score [16] | z-score [17] | z-score [18] | z-score [19] | z-score [20] |
| --- | --- | --- | --- | --- | --- | --- | --- | --- | --- | --- | --- | --- | --- | --- | --- | --- | --- | --- | --- | --- |
| C=CCC(OC(C)=O)[C@@H]1[C@@H](N(Cc2cccc3ccccc23)C(=O)c2cccc3ccccc23)c2cc(OCCCO)ccc2N1C(=O)Cc1ccc(OC)cc1 (stereo not given in full) | -0.0589 | -3.55 (inactive) | 1.47 (inactive) | -0.876 (inactive) | 0.228 | -0.179 | -0.0507 | 0.274 | 0.234 | 2.86 (inactive) | 0.0945 | 2.59 (inactive) | -0.227 (inactive) | -0.0889 (inactive) | -0.618 (inactive) | 1.5 | 0.295 (inactive) | -0.783 (inactive) | 1.46 | 0.725 |
| C=CCN1C(=O)[C@@]2(O[C@@H](CCn3cc(CCO)nn3)[C@H]([Si](C)(C)c3ccc(OC)cc3)[C@H]2C)c2cc(NC(=O)c3ccc(OC)cc3)ccc21 | 0.315 | -2.79 (inactive) | 12.8 (active) | -2.29 (inactive) | 0.441 | 0.0497 | 0.558 | 0.437 | 1.4 | 0.596 (inactive) | 0.0789 | 12.1 (active) | 2.03 (inactive) | 1.1 (inactive) | 0.742 (inactive) | 0.157 | -0.282 (inactive) | 1.45 (inactive) | 0.367 | -0.0183 |
| C=CCOC(=O)[C@H]1[C@@H]2C(=O)O[C@@H](c3ccccc3)[C@@H](c3ccccc3)N2[C@@H](c2ccc(OCCOC(=O)[C@H]3C[C@H]4C(=O)N5CCC[C@H]5C(=O)N4[C@H]3c3cccc(OCCO)c3)cc2)[C@]12C(=O)Nc1ccccc12 | 0.135 | -2.03 (inactive) | 1.22 (inactive) | -0.378 (inactive) | -0.0186 | -0.0849 | 0.292 | 1.54 | 1.18 | 1.18 (inactive) | -0.106 | 5.04 (inactive) | 1.7 (inactive) | -0.158 (inactive) | 0.741 (inactive) | -0.0338 | 2.26 (inactive) | 1.57 (inactive) | 1.43 | 0.552 |
| O=C1O[C@H](c2ccccc2)[C@H](c2ccccc2)N2[C@H]1[C@@H](C(=O)NC[C@H](O)c1ccccc1)[C@]1(C(=O)Nc3ccc(C#CC4(O)CCCCCC4)cc31)[C@H]2c1ccc(O)cc1 | 0.195 | -2.13 (inactive) | -0.0607 (inactive) | -0.58 (inactive) | 0.26 | 0.0377 | 0.704 | 1.02 | 1.27 | 1.46 (inactive) | 0.0495 | 0.519 (inactive) | 0.447 (inactive) | 0.001 (inactive) | -0.181 (inactive) | 0.381 | 1.68 (inactive) | 0.753 (inactive) | 1.58 | 0.97 |
| O=C(O)[C@H]1C[C@H]2C(=O)NCC(=O)N2[C@H]1c1cccc(OCCO)c1 | 0.0144 | -0.812 (inactive) | 0.285 (inactive) | -0.736 (inactive) | 0.42 | 0.263 | 0.836 | 0.654 | 0.821 | 2.08 (inactive) | 1.24 | 9.23 (active) | 1.29 (inactive) | -1.73 (inactive) | 0.818 (inactive) | 0.617 | 1.81 (inactive) | 1.52 (inactive) | 1.61 | -0.24 |
| CCN(CC)c1ccc(N2CC=CC34O[C@@H]5C=CCOC(=O)[C@@H]5[C@H]3C(=O)N(C(C)CO)[C@@H]4C2=O)cc1 (stereo not given in full) | -0.701 | -0.269 (inactive) | 0.195 (inactive) | 0.188 (inactive) | -1.27 | -0.123 | -1.08 | -0.641 | -0.903 | 1.55 (inactive) | 0.121 | 0.0295 (inactive) | 0.447 (inactive) | 0.976 (inactive) | 0.255 (inactive) | -0.153 | 0.126 (inactive) | 0.197 (inactive) | 0.871 | 0.271 |
| COc1ccc([Si](C)(C)[C@H]2[C@H](CCO)O[C@@]3(C(=O)N(Cc4ccc(N5C(=O)c6cccc7cccc5c67)cc4)c4ccccc43)[C@@H]2C)cc1 | -0.158 | -6.16 (inactive) | 0.399 (inactive) | -1.05 (inactive) | 0.338 | -0.101 | -0.294 | -0.124 | -0.0681 | 1.19 (inactive) | -0.147 | 3.64 (inactive) | 2.29 (inactive) | -0.273 (inactive) | 1.23 (inactive) | 1.63 | 0.469 (inactive) | 0.821 (inactive) | 0.378 | -1.02 |
| C=C(COC)C(=O)CC[C@H](OC(=O)c1cccnc1)c1cccc(OCCO)c1 | 1 | -0.365 (inactive) | 6.86 (inactive) | 0.309 (inactive) | -0.347 | 0.345 | 2.35 | 0.0556 | 2.06 | 1.05 (inactive) | 0.75 | 10.4 (active) | 1.47 (inactive) | 0.934 (inactive) | 0.577 (inactive) | -0.597 | 0.936 (inactive) | 0.743 (inactive) | -1.3 | 0.18 |
